Data on 108 sequences can be found in PubChem BioAssay AID1508600 (Functional Genomics Laboratory (NCATS/FGL), 2020).

Among all 53,000 sequences or so, about 3,700 (7%) were called active.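 Rule for the calls: active = gene knockdowns whose robust z-score for IL-1 alpha signal is at least 2 or at most -2, so actives lie on both sides; inactive = the rest.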 Many of the other results were omitted from the sample, so actives are more common in it than they were.

This experiment is described as follows: Components of the Cytosolic LPS Sensing Pathway: Gene Identification via Genome-wide siRNA Screen.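 Note: robust z of the log signal after scaling to non-targeting control siRNA wells of the plate.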 Particulars: RAW264.7 macrophages, IL-1a HTRF, actives lie on both sides, screened at 100 nM (by protocol), cells primed 5 h with Pam3CSK4 first. The method in brief: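 Mouse macrophage line RAW264.7 is transfected with siRNA (100 nM final), grown 48h, primed with TLR ligand Pam3CSK4 5 h and given intracellular LipidA 24 h. IL-1a in supernatant is read by HTRF and viability by luminescence.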
Background: In TR-FRET formats the signal depends on donor and acceptor labels being close together.
For the sequence GCCUCGAUUGGCCACAUUUTT against Atp5l, the z-score was 4.61 (active). Turning to CCCAGACUCAGUUUUAACUTT against Spsb4, the z-score was -1.88 (inactive).

As for GGGUCAAAGAGAAAAAAGUTT against Hoxa13, the z-score is -1.2 (inactive).

For the sequence GGUUCCAUAACCUGUGUCATT against Fbxo28, the z-score is 0.272 (inactive). CCAUUCCUUAAAAGAGCAUTT against Lce1g: the z-score is 1.07 (inactive). With GGAGAAUAAGCAAAUCCUUTT against Cfap20dc, the z-score was -0.937 (inactive). Take CCUAGGUGUCGUACACAAATT against Galns: the z-score was 2.45 (active). Turning to GGACACCAUUGGCUCCUUATT against Tmub1, the z-score was 1.63 (inactive).

For CCUACGUGAACAUGACGGUTT against Agfg1, the z-score is 0.096 (inactive). As for CGAGCUUUCUUCGUACACCTT against Dvl2, the z-score was -1.74 (inactive). With GCUUGGGUCAUAGGGAUGATT against Olfr1288, the z-score is -0.371 (inactive). The value for CCAUGUGUCAAACUACCGGTT against Rbmx2 was 7.02 (active); that for GGAGGAUAUGAGCAAGUACTT against Isg20 was -0.476 (inactive). On to CCUAGAUUCUCCAAACUAATT against D630029K05Rik, for which the z-score was -0.238 (inactive). As for GCGGCAACAUUCAAAGUGGTT against Itgb2l, the z-score was -1.94 (inactive). The value for GCCAAAUAAUCUGAAAGCCTT against Rpl28 was 0.309 (inactive). Consider GGAUUGGUUUAGUCAAUAATT against Psmc4, for which the z-score is -2.03 (active).

With CGUGGAGUAAGGAGAAUAUTT against Ints7, the z-score was 0.364 (inactive).

As for CCCUUAAAGGGUAGCAUUUTT against Ncan, the z-score is 0.837 (inactive).

As to GGUCUGUCUCCAGAUUGCUTT against Olfr56, the z-score is -1.73 (inactive). Then CGCUUCAUGACUUCUGAAUTT against Ppp1r32, with 0.0722 (inactive). For the sequence “CCAAUGCUUGUGAUAAGCCTT against Krt33a”, the z-score was -0.105 (inactive). On to GGCUGUGGUAUUUUUGGUUTT against Vopp1, for which the z-score was 2.15 (active). As for CCUGCGCUUCUGACUAUCUTT against Dcbld1, the z-score was 0.18 (inactive). The value for GCAUUGGAACCAUGUGCUGTT against Prss46 was -1.59 (inactive); that for CCCACAGUGCAAAAAUGACTT against Olfr663 was -2.26 (active). With GGUGUACGAUCUGACCAAGTT against Cyb5a, the z-score is 0.0756 (inactive).

As to CCACAGUCUAUUCAAACUUTT against Ncapd3, the z-score is -1.12 (inactive). The value for GCGCAAAGAUGGCUAUUGCTT against Adamts3 was 1.42 (inactive). With CGGGAACAUAUCAGACUAATT against Mcm3ap, the z-score is -0.844 (inactive). On to CCAAAAGUCACGUUUCUCATT against Per2, for which the z-score is -2.09 (active). With GGGCUGUAUUUCUUUACCCTT against Mrgprb2, the z-score is 0.508 (inactive). For GCAACAAGAGGGCAGAAUGTT against Olfr518, the z-score was -2.22 (active). Turning to GCUAGGUGUUUGAAGCCUCTT against Mixl1, the z-score is -0.834 (inactive). The value for GGGAAGAAAUCAACGAUAATT against Gpa33 was -0.0673 (inactive); that for GGUCUGCUGUUGAUCGUUCTT against Sct was 1.72 (inactive). Consider UUCUAAUUGUCACUUGGUGTT against Olfr1474, for which the z-score is -0.133 (inactive).

For GGCAGUCAGCUAAUGCUUATT against Pros1, the z-score is -0.372 (inactive). As to CGAUCUUCCAAACCCUCUUTT against Dhh, the z-score was 2.54 (active). Regarding GCUGGUGCUCUUCACCAUATT against Fbxw17, the z-score is -0.419 (inactive). For the sequence CCUACAAGCAGAGUACAAUTT against Myo10, the z-score is 1.06 (inactive). For GGAAAAAGGAGGGUUUAGCTT against Tm4sf5, the z-score was 0.418 (inactive). Then GGAUCCUUCGAAUCCUGAATT against Cst11, with -0.372 (inactive). For GGAGACUCUCACCUAUCAUTT against Doc2g, the z-score was -0.458 (inactive).

For GGCUGAAGAACUCCUACAATT against Dennd1c, the z-score is 2.17 (active). For the sequence GGAUUUGUUGGAAAUUGGATT against Anks1b, the z-score was 0.132 (inactive). For the sequence GCAUAAUGGAUGGAAAGUCTT against Tasp1, the z-score was 1.1 (inactive). As for GGUGAAAUCCUGAUGUUUUTT against Vps33b, the z-score was 0.301 (inactive). Consider GGGUAUAGAGUCAAUCUGATT against Gfm2, for which the z-score was -0.381 (inactive). Then GGCUACCAUGGACACAUCATT against Magea7-ps, with -2.31 (active). Turning to GGAGGAGAGGUACAAGAUGTT against Pcyt2, the z-score was -0.804 (inactive). On to GCUGUAUCAGUCUUUCUAUTT against Cyp27b1, for which the z-score was 0.442 (inactive). Then GGUGCAGGCCAUGAUUUACTT against C1qtnf4, with 2.65 (active); and CGGAAUCUGACUGGUAUCGTT against Banp, with -1.21 (inactive); and GGUCUUCCAAGGUCAGAAGTT against Cyp2d10, with 1.5 (inactive).

Turning to GACCUUCCAGGUCAAGUUGTT against Plcg1, the z-score is 2.56 (active). On to CCGUUUCUAUCGAGUGAAATT against Celf2, for which the z-score is 0.581 (inactive). On to GCCACACGACAUGUGAUUCTT against C2cd4c, for which the z-score is -0.0403 (inactive). As to GCAAGAACGCAAGAUUCAATT against Acoxl, the z-score is 0.581 (inactive). As for GGAUACCCUGCUUCCAAAATT against Hpd, the z-score was 2.23 (active). For GUAUCAUGACAGCUGUUUUTT against Olfr519, the z-score was -0.254 (inactive). For the sequence GGGACUUAUGUACAACUUCTT against Idua, the z-score was 1.53 (inactive). In the case of GGAUACUCGGGAUCUAGUATT against Anxa11, the z-score was -1.44 (inactive). The value for GGGUUUCAUUAAAUUUCCUTT against Cyp2g1 was -2.06 (active). As for CUCCGACCAUACUGGAAGATT against Arpp21, the z-score is -0.406 (inactive). Consider GCUGUGUAUGUAUUUCAUGTT against Rnf128, for which the z-score is 0.549 (inactive). In the case of GGAAGAAAUGCAGGUGUGGTT against Gab3, the z-score is -2.15 (active). On to CCACAAUCAUUAACAAGCUTT against Arl6, for which the z-score was 0.389 (inactive). In the case of GCCAACAGUACUUUGUUAATT against Chordc1, the z-score was 0.589 (inactive). CGGCUAAAUGCAAGUAAAGTT against Rgma: the z-score was -1.07 (inactive). The value for GCAAUUACAGGAGGAAUUATT against Orc3 was 2.86 (active); that for GGAGACUGUGAUUGAGAUGTT against Rnf181 was -0.401 (inactive). Then GGCAGAAUUUGAGCACUUUTT against B4galnt2, with -2 (active); and GCUUCCAGUCAGUGGUUACTT against Rara, with 1.07 (inactive).

Take GGACAACGUAGCCUUCGUUTT against Ncln: the z-score is -0.562 (inactive).

With CCUUCUUGUGGGAGUGAAATT against Chodl, the z-score was -0.0597 (inactive). Consider GCUUGUGGAUUCGAUUUGGTT against Gtf3c5, for which the z-score was 0.485 (inactive). Then GCGUGGCUGUCAUGUAUUUTT against Olfr231, with 0.247 (inactive); and GGCGGAAGCCAUCUAACUUTT against Arhgef4, with -0.519 (inactive); and GCUCCAUGAAUGUCCAACATT against Sphkap, with -2.41 (active).

Turning to “GCGUGAGAUACCAUAUUAUTT against Bank1”, the z-score is -1.47 (inactive). Regarding CCUAAUUGUAGUAGUACUATT against Olfr117, the z-score is -0.955 (inactive).

Consider GGGACACAGCUAAAAGCUUTT against Fam20b, for which the z-score is 0.146 (inactive). Regarding GGUAGCUGUUUAGGACAAUTT against Arl6ip5, the z-score is 3.79 (active). Take GGAAACGAUGAAGAACAAATT against 4933427D06Rik: the z-score is -0.714 (inactive). Then CCUUAUUACACACACCCUGTT against Gja3, with 0.398 (inactive); and CCUGAUUGACGACAGUAAGTT against Mcrs1, with 0.519 (inactive); and GCACAGUAGUUCUUGCAUCTT against Olfr891, with 0.13 (inactive).

Regarding CCCGGAGCUUGAAUUACUGTT against Usp7, the z-score is 2.36 (active).

For the sequence CAUGAUAGCGAUAGCAAUCTT against Olfr507, the z-score was 0.0127 (inactive). The value for GGGAAACUCGAGAUGUGCATT against Ankmy2 was 0.944 (inactive); that for GGCAGGUUUUUGAACUGGUTT against Olfr725 was 2.28 (active); that for GGAGACAGAGAAGAUUUGUTT against Mia2 was -0.21 (inactive). Regarding GGCCAGUGGGAAGUGAAGATT against Sec13, the z-score is 0.124 (inactive). In the case of GGUACUGUUGCGCUUUGCUTT against Ciao3, the z-score is 1.47 (inactive).

Regarding GUGCAGGUCCUAAUCUGAATT against Asb1, the z-score was 2.15 (active).

For the sequence GGGUGAUGAUCUUCAGCAATT against Txnrd3, the z-score was -0.616 (inactive).

Consider GCACUGGAAAAUUUCUAAUTT against Vmn2r7, for which the z-score is -0.0531 (inactive). Regarding CCGUAGUAUCCACUGAUUGTT against Olfr1322, the z-score was -0.34 (inactive). The value for GGUCCUGUUAAACUGAAAGTT against Fkbp1a was -1.45 (inactive).

In the case of GCAUGAUUACCAGAACCACTT against Fcgr2b, the z-score was 0.225 (inactive). As to GGAAAUCAUCUUUUCAGAUTT against Slc7a12, the z-score was -0.443 (inactive). As for GGCUCUGUGACCAAGAUUUTT against Rtca, the z-score is -1.48 (inactive). As for GGUCACCUUAUAAUUGCCCTT against Btd, the z-score was -2.83 (active). Then GCUAGGGAUUUACCUCUUCTT against Gpr65, with 0.743 (inactive). For “GGACAAGGAACAGAGCCUUTT against Rnf183”, the z-score is -1.27 (inactive). Consider GGAGCUGUGAGCAUUACUGTT against Cenpm, for which the z-score is -1.89 (inactive).

As for GCCACUCGGAGAUUUUUCATT against Slc15a4, the z-score was -0.6 (inactive).
